Test results as given in the supplement of paper PMC12636033.
± gives the standard deviation of the averaged measurements. The full ranking holds about 33,000 sequences; the median of “E-score (rank enrichment, -0.5 to 0.5)” is about -0.0075, and the highest 2% start at about 0.23. For the sample, the highest values were picked, then their nearest neighbours and some sequences at random.

Test system: WT Max(13-93) synthetic (M65Nle)
Test: PBM 8-mer E-score (E-score (rank enrichment, -0.5 to 0.5)); higher = stronger preferential binding
Experimental: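 Protein binding microarray (universal PBM chip covering all 10-mers in fixed probe flanks) with chemically synthesized human Max(13-93) bHLH-LZ analogs (not full-length Max) bearing noncanonical residues (hArg, Tha, Aib, Nle at 65) and aromatic Cys staples. Read-out per 8-mer (and its reverse complement): E-score (rank-based enrichment, -0.5 to 0.5) and Z-score of median probe intensity.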

Row | Sequence | PBM 8-mer E-score
1 | AAAGGCAA | 0.225 ± 0.019
2 | TATCATAA | 0.239 ± 0.1
3 | ATAACAAT | 0.168 ± 0.0023
4 | ACGTGTTG | 0.378 ± 0.067
5 | ATGATAAC | 0.206 ± 0.023
6 | CGGGTACG | -0.133 ± 0.043
7 | AGTAAAAA | 0.207 ± 0.023
8 | GGCGGATA | -0.183 ± 0.13
9 | GGCGTTTA | 0.0435 ± 0.017
10 | ATGTTATG | 0.251 ± 0.084
11 | TTACAAAA | 0.225 ± 0.024
12 | CAGTCTGC | -0.0522 ± 0.01
13 | CCCTCCTC | -0.0364 ± 0.059
14 | TATAAAAA | 0.258 ± 0.13
15 | ACCACATA | 0.00899 ± 0.073
16 | GCTCGCCA | -0.0485 ± 0.054
17 | CCGACCCG | -0.101 ± 0.18
18 | CAAACAAA | 0.0821 ± 0.1
19 | GTCTGGCA | -0.0283 ± 0.1
20 | AAAGCGGT | 0.0199 ± 0.011
21 | CACACGAA | 0.272 ± 0.054
22 | CAAAATGG | 0.116 ± 0.0099
23 | CATGTGAG | 0.226 ± 0.08
24 | AATAACAG | 0.17 ± 0.06
25 | ACTAGGCA | -0.0155 ± 0.066

Row | Sequence | PBM 8-mer E-score
26 | GACCCCTA | -0.156 ± 0.13
27 | CCCCGCCC | 0.369 ± 0.062
28 | ATTAATGC | 0.0772 ± 0.086
29 | AACAGATT | -0.0422 ± 0.079
30 | ACGCGTGC | 0.244 ± 0.02
31 | AGTTCCTA | -0.0137 ± 0.1
32 | ATGGTTTA | 0.161 ± 0.047
33 | CTGATTAA | 0.192 ± 0.081
34 | ACTGCAAT | -0.0126 ± 0.077
35 | AATGCAGG | 0.087 ± 0.07
36 | GTGTGAAA | 0.1684 ± 0.00099
37 | GGACTGAC | -0.163 ± 0.079
38 | ACTCTGAA | -0.0606 ± 0.013
39 | ATGATGAG | 0.0781 ± 0.012
40 | ATCCGTAG | -0.21 ± 0.046
41 | ATATTATC | 0.138 ± 0.011
42 | GATAAAAA | 0.242 ± 0.021
43 | GCCAGATA | -0.00267 ± 0.056
44 | GGCTGGAA | -0.0381 ± 0.036
45 | CTTTCCAC | 0.196 ± 0.17
46 | AAGGGCGT | -0.0104 ± 0.031
47 | CATGCATA | 0.242 ± 0.064
48 | AAAGCATG | 0.303 ± 0.017
49 | GGCTGCCC | -0.212 ± 0.043
50 | CACATGTG | 0.435 ± 0.007

Row | Sequence | PBM 8-mer E-score
51 | TGCTACCA | 0.081 ± 0.0046
52 | CGGAAAGC | -0.0958 ± 0.16
53 | AACATGGG | 0.231 ± 0.047
54 | AATGTGTC | 0.0393 ± 0.0075
55 | ACAATCAC | 0.28 ± 0.016
56 | ATCATTAG | 0.209 ± 0.02
57 | AATGCACT | 0.143 ± 0.027
58 | AAAACACG | 0.193 ± 0.049
59 | CAGGGTAC | -0.008 ± 0.013
60 | ACATGTCC | 0.212 ± 0.03
61 | ACTGCATA | 0.0165 ± 0.043
62 | TCGGTAGA | -0.128 ± 0.0077
63 | CTTAAGTC | 0.0284 ± 0.017
64 | ACCAGAAA | 0.0691 ± 0.0064
65 | ATGTAAAT | 0.224 ± 0.021
66 | AATATGTA | 0.138 ± 0.069
67 | TGTAAACA | 0.237 ± 0.079
68 | AAATGCGT | 0.0113 ± 0.099
69 | ATACTATA | 0.22 ± 0.019
70 | GCACATAC | 0.0278 ± 0.096
71 | ATAAAATC | 0.109 ± 0.055
72 | CGCCACGA | -0.137 ± 0.15
73 | CAAGCTCA | -0.35 ± 0.017
74 | TATATAGA | 0.104 ± 0.084
75 | ATGCTTAA | 0.189 ± 0.046

Row | Sequence | PBM 8-mer E-score
76 | ACGTGGCA | 0.33 ± 0.0069
77 | ATCATGAA | 0.0859 ± 0.037
78 | AGAAACTC | -0.0484 ± 0.078
79 | AATCATGA | 0.134 ± 0.038
80 | AATTATGT | 0.178 ± 0.038
81 | AATGTGAA | 0.181 ± 0.089
82 | AATGCAAT | 0.237 ± 0.029
83 | GTATGTGA | -0.0439 ± 0.13
84 | ATATTATG | 0.242 ± 0.0093
85 | ATAGCTAA | -0.104 ± 0.047
86 | GGATGACA | -0.00576 ± 0.064
87 | AGTGCGTG | 0.0848 ± 0.032
88 | CAACTGCA | -9e-05 ± 0.065
89 | TCATATAA | 0.15 ± 0.064
90 | TGCTTGAA | 0.0947 ± 0.15
91 | CAAATAGC | 0.0495 ± 0.0037
92 | GATAACCA | 0.24 ± 0.037
93 | ATGGCGAA | 0.104 ± 0.068
94 | AAACACGG | -0.0068 ± 0.091
95 | CGCAGGCA | -0.131 ± 0.12
96 | GAGATAAC | 0.104 ± 0.025
97 | TGCCCGCA | 0.0712 ± 0.065
98 | ACACGCGC | 0.259 ± 0.026
99 | ACACTTAT | 0.0681 ± 0.02
100 | CACGTGTC | 0.4823 ± 0.0015

Row | Sequence | PBM 8-mer E-score
101 | CCAAGGCG | -0.191 ± 0.077
102 | CCTGTTGC | 0.0294 ± 0.077
103 | CGTGCTAC | 0.2 ± 0.061
104 | AACAAAAA | 0.113 ± 0.021
105 | ATAACACG | 0.307 ± 0.0054
106 | ATCTTACG | -0.013 ± 0.042
107 | AAGGCTCT | -0.0744 ± 0.037
108 | CCGACACA | -0.052 ± 0.075
109 | TGTGCACA | 0.132 ± 0.071
110 | AACAGACT | 0.125 ± 0.061
111 | CACGTGTA | 0.4825 ± 0.0012
112 | CGTGAGCA | -0.0547 ± 0.079
113 | CTTTGAAA | 0.0996 ± 0.023
114 | CAATCACA | 0.247 ± 0.019
115 | AGACGTAG | 0.0572 ± 0.041
116 | GTGTCATA | 0.291 ± 0.0065
117 | TGAAGTAA | 0.119 ± 0.0048
118 | ACACATGG | 0.357 ± 0.034
119 | AAAGCATT | 0.14 ± 0.0086
120 | GTTCATTA | 0.113 ± 0.06
121 | GATACAAA | 0.0639 ± 0.0017
122 | GAACACGC | 0.105 ± 0.04
123 | TTGCTAAA | -0.0675 ± 0.037
124 | CGTGTAAG | 0.113 ± 0.075
125 | TGGGCACA | 0.0612 ± 0.062

Row | Sequence | PBM 8-mer E-score
126 | AGCTTCAA | 0.106 ± 0.021
127 | CATATGCC | 0.118 ± 0.036
128 | CTATATTA | 0.221 ± 0.015
129 | GTCTCTAA | -0.108 ± 0.17
130 | GCGGTGAC | -0.146 ± 0.14
131 | AAAGTACG | 0.0681 ± 0.065
132 | TGCCAGAA | -0.0686 ± 0.042
133 | CCTGATGA | -0.114 ± 0.085
134 | ACATAATC | 0.111 ± 0.029
135 | CATTATTA | 0.262 ± 0.0081
136 | CATATAGA | 0.166 ± 0.049
137 | CAAATCGA | -0.0111 ± 0.037
138 | ACTAACCT | 0.0869 ± 0.06
139 | CCTGTCGA | 0.00438 ± 0.055
140 | ACCATGGT | -0.00014 ± 0.21
141 | CGTGGCGA | 0.015 ± 0.0011
142 | CGCGAGAA | -0.0592 ± 0.072
143 | GGAGGGTA | 0.0987 ± 0.018
144 | GGCAGACC | -0.189 ± 0.022
145 | ATTTGAAA | 0.124 ± 0.0068
146 | AAGGTTCG | 0.00686 ± 0.047
147 | CACCCTCC | 0.202 ± 0.054
148 | ACATGGTA | 0.277 ± 0.008
149 | GTTCGGGA | -0.13 ± 0.11
150 | ATTTGTGC | 0.0791 ± 0.13

Row | Sequence | PBM 8-mer E-score
151 | GAAAACAC | 0.0469 ± 0.11
152 | AACGTTCT | 0.0268 ± 0.08
153 | GTATAAAC | 0.097 ± 0.035
154 | CAAATATA | 0.137 ± 0.06
155 | ACGTGGCC | 0.247 ± 0.0096
156 | AATTAAAT | 0.253 ± 0.024
157 | AATAACAT | 0.181 ± 0.049
158 | CCGTTTAC | 0.0331 ± 0.077
159 | TCGTGCAA | 0.131 ± 0.057
160 | ACGTGTCG | 0.339 ± 0.0083
161 | TATTACAA | 0.181 ± 0.024
162 | AGGTGTTC | 0.0938 ± 0.013
163 | ATATGACC | -0.0408 ± 0.015
164 | GATCATAA | 0.156 ± 0.094
165 | ATGTGTGG | 0.148 ± 0.055
166 | ACTGCGCT | 0.0213 ± 0.097
167 | ACGTGCTA | 0.311 ± 0.019
168 | GATCTTAA | 0.0118 ± 0.0058
169 | CCCATGCG | 0.187 ± 0.058
170 | ATAAATAC | 0.295 ± 0.022
171 | CCAGCATA | 0.0104 ± 0.015
172 | CATATACC | -0.0092 ± 0.047
173 | CAAGCATA | 0.104 ± 0.034
